Data: the OligoGym collection
Note: reference of the scale not given here.

Each sequence was assayed against PLN (assay: pooled miR-30 sensor sort-seq; sequence = guide strand). Conditions: shRNA.
Work on TATAGCTGAGCGAGTGAGGTAT yielded a sensor-assay potency score (higher = more potent) of -0.0267.
Sequence TTTGACGTGCTTGTTGAGGCAT has a sensor-assay potency score (higher = more potent) of 0.851.
In the case of TAAGATGAGACAGAAATTGATA, the sensor-assay potency score (higher = more potent) is reported as -0.754.
TTTAGTCTTAATCTTGACCTTT was tested, and the sensor-assay potency score (higher = more potent) was -0.026.
With TCTGTAGCTTTTGACGTGCTTG the sensor-assay potency score (higher = more potent) was -0.521.
Sequence TTAATCTTGACCTTTTCACAAA has a sensor-assay potency score (higher = more potent) of -1.35.
TAGCTTTTGACGTGCTTGTTGA gave a sensor-assay potency score (higher = more potent) of -0.611.
TTGACGTGCTTGTTGAGGCATT gave a sensor-assay potency score (higher = more potent) of -0.832.
Sequence TTGAGGCTCTTCTTATAGCTGA has a sensor-assay potency score (higher = more potent) of -0.603.
Sequence TTTCACAAAGAAACTCTTCTAC has a sensor-assay potency score (higher = more potent) of 0.725.
In the case of TTGTTTTCCTGTCTGCATGGGA, the sensor-assay potency score (higher = more potent) is reported as 0.161.
TTAGTCTTAATCTTGACCTTTT showed a sensor-assay potency score (higher = more potent) of -0.719.

What follows are sequences tested against PLS1 in the same assay as above. Conditions: shRNA.
TTAAGAGTCTGATTGACCCATT was tested, and the sensor-assay potency score (higher = more potent) was -0.779.
Sequence TTAACAATGCAATCAGAGCTTC has a sensor-assay potency score (higher = more potent) of -0.361.
In the case of TTTGCTTTTTAATTCTTGCATT, the sensor-assay potency score (higher = more potent) is reported as -1.04.
Work on TTTAAGAGTCTGATTGACCCAT yielded a sensor-assay potency score (higher = more potent) of 0.465.
For TGTGCTTATAGATTTATCCTTG, the sensor-assay potency score (higher = more potent) was 0.0263.
Work on TTTATCTGCTTCTTGAAGCATG yielded a sensor-assay potency score (higher = more potent) of -0.495.
ATTCCTTTCATTTAGGTCCTGC gave a sensor-assay potency score (higher = more potent) of 0.408.
With TTCCTTGCTCTCTCCTTCCAGT the sensor-assay potency score (higher = more potent) was -0.4.
TTAGTGACACAAACTCTTCAAA showed a sensor-assay potency score (higher = more potent) of -0.919.
